Reference: PubChem BioAssay

The molecules below were run on Wnt5a (protein binding on small-molecule microarray) (assay: Wnt5a binders on small-molecule microarray, primary screen, biophysical, 635/667 nm fluorescence (AID 1142;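 note: fluorescence read at 667 nm with signal to noise per printed feature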)). Conditions: 635 nm fluorescence, higher = more signal.

SMILES	composite z-score
COC(=O)C(CC#Cc1ccc2c(c1)[C@]1(C(=O)N2)[C@H](c2ccc(O)cc2)N2[C@H](c3ccccc3)[C@H](c3ccccc3)OC(=O)[C@H]2[C@@H]1C(=O)N1CCCCCCC1)C(=O)OC	0.851
CC(C)=CCCC(C)=CC(O)C1C=CC2C(=O)N(c3ccccc3)C(=O)C2N1Nc1ccccc1F (stereo unspecified)	0.151
CN(C)CCCCNC(=O)[C@H]1C[C@H]2C(=O)N[C@@H](CCCC[N+](C)(C)C)C(=O)N2[C@H]1c1ccc(O)cc1	0.0044
CN(C)CCCNC(=O)[C@@H]1c2ccccc2C(=O)N(C2CCCCC2)[C@H]1c1ccc(CO)cc1	0.76
CC(C)CNC(=O)[C@@H]1c2ccccc2C(=O)N(C2CCCCC2)[C@H]1c1ccc(CO)cc1	-0.141
O=C1C2C=CC(C(O)c3ccco3)N(Nc3ccccc3)C2C(=O)N1c1ccccc1 (stereo unspecified)	-0.476
COc1ccc([Si](C)(C)[C@@H]2[C@@H](CCn3cc([C@H](O)c4ccccc4)nn3)O[C@]3(C(=O)N(c4ccccc4)c4ccccc43)[C@H]2C)cc1	-0.0872
CCCNC(=O)[C@@]1(Sc2ccc(C)cc2)CC(=O)N(C2CCCCC2)[C@@H]1c1ccc(CO)cc1I	0.108
COC(=O)C(CC#Cc1ccc2c(c1)[C@]1(C(=O)N2)[C@H](C(=O)Nc2nc3ccccc3s2)[C@H]2C(=O)O[C@H](c3ccccc3)[C@H](c3ccccc3)N2[C@@H]1c1ccc(OCCO)cc1)C(=O)OC	1.07
CC(=O)NCCCC[C@@H]1NC(=O)[C@@H]2C[C@H](C(=O)NCCCCCCN)[C@H](c3cccc(OCCO)c3)N2C1=O	-0.147
COc1ccc([Si](C)(C)[C@H]2[C@H](CCO)O[C@@]3(C(=O)N(Cc4ccc(N5C(=O)c6ccccc6Oc6ccccc65)cc4)c4ccccc43)[C@@H]2C)cc1	-0.154
CCCCC=C[C@@H](NC(=O)c1ccccc1)c1ccccc1	-0.275
COCCOC(=O)N1C(=O)[C@@]2(c3cc(C#CC4=CCCCC4)ccc31)[C@H](C(=O)N1CCCCCCC1)[C@H]1C(=O)O[C@H](c3ccccc3)[C@H](c3ccccc3)N1[C@@H]2c1ccc(OCCO)cc1	0.636
COCCOC(=O)N1C(=O)[C@@]2(c3cc(C#CCNC(N)=O)ccc31)[C@H](c1ccc(O)cc1)N1[C@H](c3ccccc3)[C@H](c3ccccc3)OC(=O)[C@H]1[C@@H]2C(=O)N1CCN(c2ncccn2)CC1	0.0474
COCCOC(=O)N1C(=O)[C@@]2(c3cc(C#CCCO)ccc31)[C@H](c1ccccc1OCCO)N1[C@H](c3ccccc3)[C@H](c3ccccc3)OC(=O)[C@H]1[C@@H]2C(=O)N1CCCCCCC1	0.405
CC(=O)N1CC(C(O)C2C=CC3C(=O)NC(=O)C3N2Nc2ccc(Cl)cc2Cl)c2ccccc21 (stereo unspecified)	-0.0061
COc1cc2c(cc1OC)CN(C(=O)[C@@H]1[C@H]3C(=O)O[C@H](c4ccccc4)[C@H](c4ccccc4)N3[C@H](c3ccc(O)cc3)[C@@]13C(=O)Nc1ccc(C#CCCO)cc13)CC2	0.527
NCCCCCNC(=O)[C@H]1C[C@H]2C(=O)N[C@@H](Cc3ccccc3)C(=O)N2[C@H]1c1ccc(O)cc1	0.234
CC(C)OC(=O)CC(=O)CC(O)c1ccc([N+](=O)[O-])cc1 (stereo unspecified)	0.0008
CCCNC(=O)[C@@]1(C)c2ccccc2C(=O)N(Cc2ccccc2)[C@H]1c1ccc(CO)cc1	-0.15
COC(=O)[C@@]1(Cc2ccc(OC)cc2)[C@H]2c3cc(C(=O)N4CCCC4)n(Cc4cc(C)n(C)n4)c3C[C@H]2CN1C(=O)c1ccccc1	0.973
C=CCC(OC(C)=O)[C@@H]1[C@@H](N(Cc2ccc(-c3cccc(C(F)(F)F)c3)o2)C(=O)c2ccc(C)cc2)c2cc(OCCCO)ccc2N1C(=O)Cc1ccc(OC)cc1 (stereo partly specified)	0.058
CC(=O)n1cc(C(O)C2C=CC3C(=O)N(c4ccccc4)C(=O)C3N2Nc2ccc(C(C)C)cc2)c2ccccc21 (stereo unspecified)	0.076
C=CCC(OC(C)=O)[C@@H]1[C@@H](N(Cc2ccc(-c3ccccc3)cc2)C(=O)c2ccc(C)cc2)c2cc(OCCCO)ccc2N1C(=O)Cc1ccc2ccccc2c1 (stereo partly specified)	-0.0632
COc1cc(C(O)C2C=CC3C(=O)N(Cc4ccccc4)C(=O)C3N2n2cnnc2)cc(OC)c1OC (stereo unspecified)	0.388
COc1ccc(C(=O)Nc2cccc(CN3C(=O)[C@@]4(O[C@@H](CC(=O)N(CCO)Cc5ccccc5)[C@H]([Si](C)(C)c5ccc(OC)cc5)[C@H]4C)c4ccccc43)c2)cc1	-0.198
